Results on 33 compounds are retold here after PubChem BioAssay.

Calls of active or inactive are those of the source.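 Rule for the calls, unless noted: active = z-score of at least 1.8 in each of two replicates, scored against plate mean and spread of sample wells; inactive = the rest.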

A short description of assay [1]: MELAS cybrid and Rieske KO viability enhancers – cell-based, MELAS cybrids, Rieske KO mouse fibroblasts, CellTiter-Glo, primary screen (AID 1508586;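 active = mean z-score across replicates of 1.96 or higher in either the MELAS or the Rieske mutant cell line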;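 note: test concentration not given here; z relative to plate mean and SD of compound and empty wells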). The conditions noted are these: low glucose. (In general: In ATP-based viability assays light output follows the ATP content of the culture.)
The nature of assay [2]: galactose survival enhancers in mitochondrial complex I cybrids – cell-based, galactose medium, ATP luminescence, primary screen (AID 1645843).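 Note: positive z means more ATP and so rescue of galactose-driven cybrid death.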 The conditions noted are these: complex I mutant cybrid cells, 72 h, stronger effect = higher value.
Setting [3] is: MELAS cybrid survival, CellTiter-Glo 48 h, stronger effect = higher value.
Where [4] appears, read: Rieske KO mouse fibroblast survival, CellTiter-Glo 72 h.

Consider `CC(C)CCNc1cc(C(=O)NCCn2ccnc2)cc(S(=O)(=O)Nc2ccccc2)c1`, for which the z-score was -0.318 (inactive) in assay [1] (setting [3]), -0.223 in assay [1] (setting [4]) and -0.47 (inactive) in assay [2].

Turning to `COc1cc(CN2CCc3c(c(C(=O)NCCCN4CCOCC4)nn3C)C2)cc2c1OCO2`, the z-score in assay [1] (setting [3]) is 0.109 (inactive); in assay [1] (setting [4]), -0.162; in assay [2], -0.765 (inactive).

In the case of `COCC(=O)Nc1c(C(=O)OC)n(C)c2ncc(NCc3cnn(C)c3C)cc12`, the figures for the z-score in assay [1] (setting [3]), in assay [1] (setting [4]) and in assay [2] were -0.241 (inactive), -0.209 and -0.64 (inactive), respectively.

For the compound `CC(C)CN1CC(OCc2cccc(F)c2)CN(C(=O)Cn2cnc3ccccc3c2=O)CC1=O` (centres undefined), the z-score in assay [1] (setting [3]) was -0.0292 (inactive); in assay [1] (setting [4]), 0.00727; in assay [2], -0.43 (inactive).

On to `CCCCNC(=O)[C@@H]1C[C@H](CN2CCOCC2)CN(Cc2ccc(O)cc2)C1`, for which the z-score in assay [1] (setting [3]) is 1.06 (inactive); in assay [1] (setting [4]), -0.315; in assay [2], 0.115 (inactive).

As for `COc1ccc(/C=C/CN2CCc3c(cc(-c4cccc(-n5nc(C)cc5C)c4)c(=O)n3C)C2)cc1`, the z-score is -0.672 (inactive) in assay [1] (setting [3]), -0.157 in assay [1] (setting [4]) and -0.63 (inactive) in assay [2].

Consider `O=C(N[C@H]1C[C@H]2C(=O)N3CCC[C@H]3C(=O)N2C1)c1cccnc1Oc1ccc(Cl)cc1`, for which the z-score in assay [1] (setting [3]) is -0.353 (inactive); in assay [1] (setting [4]) it was -0.898; in assay [2], -0.34 (inactive).

As for `COC(=O)c1c(NC(=O)Cc2ccccc2)c2cc(NCc3nccs3)cnc2n1CC(C)C`, the z-score in assay [1] (setting [3]) was -0.876 (inactive); in assay [1] (setting [4]), 1.74; in assay [2], -1.62 (inactive).

Regarding `Cc1noc(C)c1CC(=O)N1CCc2c(c(C(=O)N3CCOCC3)nn2CCCc2ccccc2)C1`, the z-score in assay [1] (setting [3]) was 0.975 (inactive); in assay [1] (setting [4]), -0.571; in assay [2], -0.895 (inactive).

For `CCC(CC)CNc1cc(C(=O)NCCN(C)C)cc(S(=O)(=O)Nc2ccc(OC)cc2)c1`, the z-score was -0.364 (inactive) in assay [1] (setting [3]), 0.972 in assay [1] (setting [4]) and -1.11 (inactive) in assay [2].

Consider `Cn1cc(CN2CC(OCc3cccnc3)CN(Cc3cn[nH]c3-c3ccccc3)CC2=O)cn1` (centres undefined), for which the z-score was -0.178 (inactive) in assay [1] (setting [3]), -0.506 in assay [1] (setting [4]) and 0.715 (inactive) in assay [2].

In the case of `Cc1csc(SCC(=O)N2CCc3c(cc(-c4csc5ccccc45)c(=O)n3C)C2)n1`, the z-score in assay [1] (setting [3]) is -0.151 (inactive); in assay [1] (setting [4]), 0.398; in assay [2], 1.5 (inactive).

`Cc1ncsc1CCn1nc(C(=O)NC2CC2)c2c1CCN(C(=O)C1Cc3ccccc3O1)C2` (centres undefined): the z-score is -0.25 in assay [1] (setting [3]), 4.81 in assay [1] (setting [4]) and -0.18 (inactive) in assay [2].

As for `COC(=O)c1c(NC(C)=O)c2cc(NCc3sccc3C)cnc2n1CC1CCCO1` (centres undefined), the z-score in assay [1] (setting [3]) is 0.213 (inactive); in assay [1] (setting [4]), 0.989; in assay [2], -0.82 (inactive).

Consider `CCn1nc(C(=O)N2CCCC2)c2c1CCC(N1CCN(c3ccccc3OC)CC1)C2` (centres undefined), for which the z-score was -0.423 (inactive) in assay [1] (setting [3]), -0.558 in assay [1] (setting [4]) and -0.48 (inactive) in assay [2].

For `CC(C)CCN1C(=O)N(CCN(C)C)C(=O)C12CCN(Cc1cn(C)c3ccccc13)CC2`, the z-score in assay [1] (setting [3]) was -0.333 (inactive); in assay [1] (setting [4]), -0.689; in assay [2], 0.81 (inactive).

As to `CCCCNC(=O)[C@@H]1C[C@H](CN2CCOCC2)CN(Cc2ccccc2)C1`, the figures for the z-score in assay [1] (setting [3]), in assay [1] (setting [4]) and in assay [2] were -0.071 (inactive), -0.282 and -0.205 (inactive), respectively.

Take `O=C1N[C@H](Cc2ccc(O)cc2)C(=O)N2CCN(C(=O)c3cccc4ccccc34)C[C@H]12`: the z-score is 0.285 (inactive) in assay [1] (setting [3]), -0.378 in assay [1] (setting [4]) and -0.195 (inactive) in assay [2].

Consider `COC(=O)c1c(NC(=O)C2CCOC2)c2cc(NC(C)CO)cnc2n1CCCc1ccccc1` (centres undefined), for which the z-score in assay [1] (setting [3]) was -1.11 (inactive); in assay [1] (setting [4]), 1.02; in assay [2], -0.185 (inactive).

Consider `COC(=O)c1c(NC(=O)C2CCC2)c2cc(NC3CCSCC3)cnc2n1CCc1ccccn1`, for which the z-score in assay [1] (setting [3]) is -0.0865 (inactive); in assay [1] (setting [4]), -0.308; in assay [2], 1.1 (inactive).

With `CC(C)Cn1nc(C(=O)N2CCOCC2)c2c1CCC(NCc1ccc(F)cc1)C2` (centres undefined), the figures for the z-score in assay [1] (setting [3]), in assay [1] (setting [4]) and in assay [2] were 0.123 (inactive), -0.12 and 0.625 (inactive), respectively.

Take `Cc1cc(-c2cc3c(n(C)c2=O)CCN(Cc2c(C)nc4sccn24)C3)ccc1F`: the z-score in assay [1] (setting [3]) was -0.189 (inactive); in assay [1] (setting [4]), 0.11; in assay [2], 0.27 (inactive).

Regarding `C=CCn1nc(C(=O)N2CCSCC2)c2c1CCC(N1CCOc3ccc(Cl)cc3C1)C2` (centres undefined), the z-score in assay [1] (setting [3]) was -0.526 (inactive); in assay [1] (setting [4]), -0.713; in assay [2], 0.51 (inactive).

Take `C=CCn1nc(C(=O)N2CCCCCC2)c2c1CCC(NCc1cc(-c3ccccc3)on1)C2` (centres undefined): the z-score is -0.0315 (inactive) in assay [1] (setting [3]), 0.236 in assay [1] (setting [4]) and -1.62 (inactive) in assay [2].

Consider `CC(C)CNC(=O)[C@@H]1C[C@H](CN2CCOCC2)CN(Cc2nccn2C)C1`, for which the z-score in assay [1] (setting [3]) is 0.0237 (inactive); in assay [1] (setting [4]) it was 0.267; in assay [2] it was 0.2 (inactive).

Consider `COC(=O)CCN1CC(OCc2ccncc2)CN(C(=O)Cc2c(F)cccc2Cl)CC1=O` (centres undefined), for which the results for the z-score in assay [1] (setting [3]), in assay [1] (setting [4]) and in assay [2] were -0.399 (inactive), 0.103 and 1.43 (inactive), respectively.

Consider `COCCn1c(C(=O)OC)c(NC(=O)c2ccco2)c2cc(NC3CCc4ccccc4C3)cnc21` (centres undefined), for which the z-score was 9.06 (active) in assay [1] (setting [3]), -2 in assay [1] (setting [4]) and -1.68 (inactive) in assay [2].

On to `Cc1ccc(C(=O)N[C@H]2C[C@H]3C(=O)N[C@@H](Cc4ccc(O)cc4)C(=O)N3C2)cc1F`, for which the z-score in assay [1] (setting [3]) is -0.462 (inactive); in assay [1] (setting [4]), -0.468; in assay [2], 0.075 (inactive).

For `CCc1cc(C(=O)N2CCc3c(c(C(=O)N4CCN(c5ccccc5)CC4)nn3CC)C2)n(C)n1`, the figures for the z-score in assay [1] (setting [3]), in assay [1] (setting [4]) and in assay [2] were -0.699 (inactive), -0.0183 and 0.405 (inactive), respectively.

As to `CC(C)CNC(=O)[C@H]1CNC[C@@H](CN2CCOCC2)C1`, the results for the z-score in assay [1] (setting [3]), in assay [1] (setting [4]) and in assay [2] were 0.0168 (inactive), 0.121 and -0.045 (inactive), respectively.

On to `C=CCn1nc(C(=O)N2CCCC2)c2c1CCC(NCc1ccccc1OC(F)(F)F)C2` (centres undefined), for which the z-score in assay [1] (setting [3]) is 0.124 (inactive); in assay [1] (setting [4]), 0.327; in assay [2] it was -0.3 (inactive).

As for `COc1cccc(-c2cc3c(n(Cc4ccccn4)c2=O)CCN(C(=O)c2csc(C)n2)C3)c1`, the values for the z-score in assay [1] (setting [3]), in assay [1] (setting [4]) and in assay [2] were -0.876, 3.95 and -0.495 (inactive), respectively.

As to `C[C@@H](NC(=O)N[C@H]1C[C@H]2C(=O)N[C@H](Cc3ccc(O)cc3)C(=O)N2C1)c1ccccc1`, the figures for the z-score in assay [1] (setting [3]), in assay [1] (setting [4]) and in assay [2] were -0.3 (inactive), -0.613 and 0.6 (inactive), respectively.
